This note sets out measurements from PubChem BioAssay (NCI).

The nature of the experiment: NCI Yeast Anticancer Drug Screen. Data for the rad14 strain (AID 159).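 Also: 0% = growth of vehicle-treated control cultures.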 To be noted: S. cerevisiae rad14 strain growth inhibition, active compounds read high. The protocol:
Growth inhibition of yeast strains with defined genetic alterations is measured as a screen for potential anti-cancer activity. Selected strains with alterations in DNA damage repair or cell cycle control were exposed to compounds and growth inhibition was measured relative to vehicle treated controls. The strain used in this assay is rad14

SMILES strings stand for the structures. This is part of a sample that, as a whole, favours compounds with a hit. Of some 79,000 tested, about 15% had one in any assay. A number with no mark means an inactive call. Calls of active or inactive are those of the source. Rule as the data show it: active = growth inhibition above about 70%; inactive = the rest.

For the molecule `COc1ccc(C/C=N/Nc2ccc([N+](=O)[O-])cc2)cc1OC`, the growth inhibition is, setting by setting: (at 1.2 µM) 3%; (at 3.7 µM) 12%; (at 11.0 µM) 23%; (at 33.0 µM) 25%; (at 100.0 µM) 30%.
On the same counts, the results for `Cc1ccc(N=Nc2ccc(O)c(=O)cc2)cc1` are -3%, 1%, 47%, 84% (active) and 92% (active).
As to `COc1cc(O)c2c(c1O)C(=O)c1cc(C)ncc1C2=O`, the growth inhibition by setting is: (at 1.2 µM) 31%; (at 3.7 µM) 47%; (at 11.0 µM) 70% (active); (at 33.0 µM) 91% (active); (at 100.0 µM) 94% (active).
For `CCOC1=C/C(=N\Nc2ccc([N+](=O)[O-])cc2)CCC1` the same measures were 2%, 9%, 27%, 73% (active) and 33%.
On the same counts, the results for `CC(=O)OC1CCC2(C)C(=CC(C3C=C4CC(OC(C)=O)CCC4(C)C4=C3C3CC5OC6(CCC(C)CO6)C(C)C5C3(C)CC4)C3=C2CCC2(C)C3CC3OC4(CCC(C)CO4)C(C)C32)C1` (stereo not given) are 1%, 0%, 4%, 13% and 84% (active).
For `CC(C)OC(=O)Nc1ccc2nc(-c3cscn3)[nH]c2c1`, the growth inhibition reads like this: (at 1.2 µM) -4%; (at 3.7 µM) -6%; (at 11.0 µM) -4%; (at 33.0 µM) 16%; (at 100.0 µM) 99% (active).
Regarding `O=C(c1ccc([N+](=O)[O-])cc1)C1N=NCC1c1ccccc1` (stereo not given), the growth inhibition reads like this: (at 1.2 µM) 1%; (at 3.7 µM) 2%; (at 11.0 µM) 6%; (at 33.0 µM) 13%; (at 100.0 µM) 51%.
Turning to `C[C@]12CC[C@H](O)CC1=CC[C@@H]1C2CC[C@]2(C)C(=O)NC(=O)CC12` (stereo not given in full), the growth inhibition is, setting by setting: (at 1.2 µM) -50%; (at 3.7 µM) -50%; (at 11.0 µM) -38%; (at 33.0 µM) 64%; (at 100.0 µM) 87% (active).
